Consider 36 compounds from PubChem BioAssay (NCATS).

Records with an inconclusive call do not appear. Unmarked numbers belong to inactive results. Calls of active or inactive are those of the source. Calls follow the shape of the dose curve; as a rule, active = well fitted inhibition curve with a large enough effect; inconclusive = small, poorly fitted or top-dose-only effect; inactive = flat fitted curve, though single readings scatter.
Potency is read from the fitted curve at half-maximal effect.

In the test the test system is Zika virus NS2B-NS3 protease. Description: Primary screen GU AMC qHTS for Zika virus inhibitors (AID 1347154). Also: nearly all actives have a fitted effect of over 70% in size.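 As to activity change, negative = inhibition: 0% = no-inhibitor control and -100% = no-enzyme control.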 The settings on record: Zika NS2B-NS3 unlinked protease, AMC fluorogenic substrate; series mostly up to 54.1 µM; activity change, negative = inhibition: at the top concentration. Summed up:
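Unlinked Zika NS2B hydrophilic domain–NS3 protease complex at 25 nM in 10 mM Tris-HCl pH 8.0, 0.01% Tween 20, with an AMC peptide substrate. Fluorescence change (340/450 nm) over 15 min at room temperature, normalized to controls, fitted to 4-parameter Hill.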
As for `COc1cc2nc(-c3cc(F)ccc3O)nc(N[C@@H]3CNC[C@@H]3C(C)(C)O)c2cc1OC`, the “activity change, negative = inhibition” value was 13.9%. Still for that read-out and setting: the figure for `OC[C@H]1O[C@@H](Oc2ccc(O)cc2)[C@H](O)[C@@H](O)[C@H]1O` is -3.28%. Take `Cc1cc2nc3c(=O)[nH]c(=O)nc-3n(CC(O)C(O)C(O)CO)c2cc1C` (stereo unspecified): the “activity change, negative = inhibition” value was -11.7%. For `CCc1cc(-c2n[nH]c(C)c2-c2ccc3c(c2)OCCO3)c(O)cc1O`, the “activity change, negative = inhibition” value was -7.55%. With `COc1ccnc(CS(=O)c2nc3ccc(OC(F)F)cc3[nH]2)c1OC` (stereo unspecified), the Potency entry is “inactive”. For the compound `CC(=O)OCC(=O)[C@@]12OC(C)(C)O[C@H]1C[C@H]1[C@@H]3C[C@H](F)C4=CC(=O)C=C[C@]4(C)[C@@]3(F)[C@@H](O)C[C@@]12C`, the “activity change, negative = inhibition” value is 11.3%. Regarding `CC(NCCc1ccc(O)cc1)C(O)c1ccc(O)cc1` (stereo unspecified), the “activity change, negative = inhibition” value was 10.3%. With `CCOC(=O)N1CCN([N+]([O-])=NOc2cc(ON=[N+]([O-])N3CCN(C(=O)OCC)CC3)c([N+](=O)[O-])cc2[N+](=O)[O-])CC1`, the “activity change, negative = inhibition” value was -5.16%. As for `CCC(=O)NCC[C@@H]1CCc2ccc3c(c21)CCO3`, the “activity change, negative = inhibition” value is 6.97%. The same measure, in the same setting: the figure for `Cc1cc(NC(=O)Nc2ccc(N(C)C)cc2)c2cc(F)cc(F)c2n1` is -1.41%. On the same count and under the same terms, the figure for `CN(C)N=Nc1nc[nH]c1C(N)=O` is 5.32%; for `CN(C)CCOc1ccc(C(=C(CCCl)c2ccccc2)c2ccccc2)cc1` it is 2.7%; for `CCC[C@@H](NC(=O)[C@@H]1[C@H]2CCC[C@@H]2CN1C(=O)[C@@H](NC(=O)[C@@H](NC(=O)c1cnccn1)C1CCCCC1)C(C)(C)C)C(=O)C(=O)NC1CC1` it is -0.0698%. The same measure, in the same setting: the same measure for `NC(=O)c1nnn(Cc2cc(Cl)c(C(=O)c3ccc(Cl)cc3)c(Cl)c2)c1N`: -9.17%; for `NS(=O)(=O)c1ccc(Nc2nc(OCC3CCCCC3)c3[nH]cnc3n2)cc1`: -22.2%. As for `Oc1cc(O)cc(C=Cc2ccc(O)c(O)c2)c1`, the Potency was 13.6 µM (active). On to `O=C(c1ccc(F)c(F)c1Nc1ccc(I)cc1F)N1CC(O)([C@H]2CCCCN2)C1`, for which the “activity change, negative = inhibition” value is 17.6%. Consider `COc1ccc2ccc(=O)oc2c1CC=C(C)C`, for which the “activity change, negative = inhibition” value is -6.72%. The same measure, in the same setting: the same measure for `Cc1[nH]c(C=C2C(=O)Nc3ccc(S(=O)(=O)N(C)c4cccc(Cl)c4)cc32)c(C)c1C(=O)N1CCN(C)CC1`: 7.48%; for `NCC1CCC(C(=O)O)CC1` (stereo unspecified): 12%; for `CN(C)c1ccccc1CN1CCCN(Cc2ccccc2N(C)C)C1c1ccncc1`: 4.76%. On the same count and under the same terms, the figure for `CN1c2ccccc2C(=O)N2CCc3c([nH]c4ccccc34)C21` (stereo unspecified) is -1.44%; for `CC[C@@H]([C@H](C)O)n1ncn(-c2ccc(N3CCN(c4ccc(OCC5CO[C@@](Cn6cncn6)(c6ccc(F)cc6F)C5)cc4)CC3)cc2)c1=O` (stereo partly specified) it is 2.19%.

Regarding `OC1CCC(Nc2ncc3nc(Nc4c(F)cc(F)cc4F)n([C@@H]4CCOC4)c3n2)CC1` (stereo partly specified), the Potency was 24.1 µM (active).

As for `CCCCC(C=O)NC(=O)C(CC(C)C)NC(=O)OCc1ccccc1` (stereo unspecified), the “activity change, negative = inhibition” value was 10.2%.

Regarding `CNc1nc(-c2ccc3c(N)n[nH]c3c2)cc(N2C[C@@H](C(=O)NC3CCCCC3)CC[C@@H]2C)n1`, the “activity change, negative = inhibition” value is -4.38%. Consider `COc1ccc2cc1Oc1ccc(cc1)C[C@H]1c3cc(c(OC)cc3CCN1C)Oc1c(OC)c(OC)cc3c1[C@H](C2)N(C)CC3`, for which the Potency result is “inactive”. As to `C[C@]12C=CC(=O)C=C1CC[C@@H]1[C@@H]2[C@@H](O)C[C@@]2(C)[C@@H]1CC[C@]2(O)C(=O)CO`, the “activity change, negative = inhibition” value was 6.13%. On to `C[C@]12CC[C@@H]3c4ccc(O)cc4CC[C@H]3[C@H]1[C@@H](O)[C@@H](O)[C@H]2O`, for which the “activity change, negative = inhibition” value was 5.82%. On the same count and under the same terms, the same measure for `O=C1C(CCC(O)c2ccc(F)cc2)C(c2ccc(O)cc2)N1c1ccc(F)cc1` (stereo unspecified): -2.64%. In the case of `NC[C@H]1O[C@H](O[C@@H]2[C@@H](O)[C@@H](O[C@H]3O[C@H](CO)[C@@H](O)[C@H](N)[C@@H]3O)[C@H](N)C[C@@H]2N)[C@H](O)[C@@H](O)[C@H]1O`, the “activity change, negative = inhibition” value was 10.1%. Still for that read-out and setting: the same measure for `O=C(NCCCCN1CCOCC1)c1cc2ccccc2o1`: 13.6%; for `CC(O)=C(C#N)C(=O)Nc1ccc(C(F)(F)F)cc1`: -12.8%. As for `CN[C@@H]1[C@@H](O)[C@@H](O[C@@H]2[C@@H](O)[C@H](O[C@H]3O[C@H](CN)[C@@H](O)[C@H](O)[C@@H]3O)[C@@H](N)C[C@@H]2NC(=O)[C@@H](O)CN)OC[C@]1(C)O`, the “activity change, negative = inhibition” value was 6.42%. With `O=c1[nH]c(=O)n([C@H]2C[C@@H](O)[C@@H](CO)O2)cc1I`, the “activity change, negative = inhibition” value is 0.0631%. In the case of `Cc1nc(NC(=O)N2CCC[C@@H]2C(N)=O)sc1-c1csc(C(C)(C)C)n1`, the “activity change, negative = inhibition” value was 0.125%.
